The record followed here is PubChem BioAssay AID624330 (Southern Research Specialized Biocontainment Screening …, 2012).

Hit rate of the full screen: of about 340,000 compounds, about 2,100 (0.62%) were called active.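 The calls were made as follows: active = first-screen hits whose inhibition reached a set limit at any dose in the follow-up dose series; inconclusive = inhibition above the set first-screen limit but never retested; inactive = the rest.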 Only a sample is shown. Entries with a potency or affinity are not part of this list.

The target in the experiment is Rac GTPase-activating protein 1 (Homo sapiens) (UniProt Q9H0H5). The experiment in a line: blockers of MgcRacGAP-driven Rac1 GTP hydrolysis – biochemical, ADP Hunter fluorescence, primary and confirmatory, confirmation (AID 624330).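 Also: fluorescence reports GDP produced by GAP-driven GTP hydrolysis.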 The following applies: MgcRacGAP-stimulated Rac1 GTP hydrolysis, at 30 µM, active compounds read high, GST-tagged Rac1 F28L mutant substrate.
Chain of Rac GTPase-activating protein 1 (Homo sapiens) (Q9H0H5 whole entry, looked up): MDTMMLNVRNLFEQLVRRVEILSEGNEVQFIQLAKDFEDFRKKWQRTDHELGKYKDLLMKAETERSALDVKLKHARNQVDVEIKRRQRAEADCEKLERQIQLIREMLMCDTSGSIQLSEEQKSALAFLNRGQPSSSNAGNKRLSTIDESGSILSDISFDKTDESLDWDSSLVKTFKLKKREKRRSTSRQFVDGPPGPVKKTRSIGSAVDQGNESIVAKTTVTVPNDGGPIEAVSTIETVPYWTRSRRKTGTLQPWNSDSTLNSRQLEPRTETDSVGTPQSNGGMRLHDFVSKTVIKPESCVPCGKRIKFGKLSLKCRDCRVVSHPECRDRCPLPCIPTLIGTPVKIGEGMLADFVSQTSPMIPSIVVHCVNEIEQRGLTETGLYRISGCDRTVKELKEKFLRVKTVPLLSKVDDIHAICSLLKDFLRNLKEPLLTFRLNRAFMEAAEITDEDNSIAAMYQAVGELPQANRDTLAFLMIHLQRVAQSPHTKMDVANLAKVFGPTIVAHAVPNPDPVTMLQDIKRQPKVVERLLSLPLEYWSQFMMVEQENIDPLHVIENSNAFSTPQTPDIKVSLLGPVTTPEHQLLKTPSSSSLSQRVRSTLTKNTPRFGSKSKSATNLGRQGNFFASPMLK
As for `CCCCC[C@H]1CN(Cc2ccccc2)C(=O)[C@@H]1CC(=O)NCc1ccccc1`, the inhibition was 8.29% (inactive).

For `Cc1cccc(OCC(=O)Nc2nnc(S(=O)(=O)N3CCCCCC3)s2)c1`, the inhibition was 9.88% (inactive). To `Cc1[nH]c(C)c(S(=O)(=O)NCc2ccco2)c1C(=O)N1CCCCC1` belongs 16.2% (inactive).

As for `COc1ccccc1NC(=O)c1ccc[n+]([O-])c1`, the inhibition is 4.42% (inactive).

For `Cc1cc(F)ccc1S(=O)(=O)Nc1ncnc2sccc12`, the inhibition is -6.18% (inactive).

For the molecule `COc1ccc(CNC(=O)O[C@@H]2C[C@H]3C(=O)N(c4ccccc4)C(=O)[C@H]3[C@@]3(CN(S(=O)(=O)c4ccc(C)cc4)C[C@H]3C)[C@@H]2O)cc1OC`, the inhibition is 13.3% (inactive). In the case of `Cc1cn([C@@H](CCCCNC(=O)OC(C)(C)C)C(=O)NCCCCCCCCCCC(=O)N2CCN(C(=O)OC(C)(C)C)CC2)nn1`, the inhibition was 3.56% (inactive). To `CCN(CC)c1ccc(NC(=O)COC(=O)CSc2ccc(Br)cc2C)cc1` belongs 7.43% (inactive); to `Cc1ccccc1SCC(=O)OCC(=O)NCCNC(=O)COC(=O)CSc1ccccc1C`, 2.21% (inactive); to `O=C(Cn1ccc(C(F)(F)F)n1)N=Nc1c(O)[nH]c2ccccc12`, 4.76% (inactive). For `CCc1ccc(S(=O)(=O)NCCc2cn3cccc(C)c3n2)s1`, the inhibition is 4.85% (inactive). `Cc1ccc(O)c(N=Cc2ccc(C)s2)c1`: the inhibition is -11.5% (inactive).

As for `O=[N+]([O-])c1ccc(O)c(N=Cc2sc3ccccc3c2O)c1`, the inhibition is 27.9% (inactive). For `COc1ccc(N=Cc2sc3ccccc3c2Cl)cc1` the value was 11% (inactive); for `Oc1c(C=Nc2ccc(Cl)cn2)sc2ccccc12`, 8.33% (inactive). With `CN(C)C(=O)CSc1nc(-c2ccccc2)c(-c2ccccc2)o1`, the inhibition was 2.82% (inactive). For `COc1ccc(C(=O)Oc2ccc3c(c2)OCO3)cc1OC` the value was 7.69% (inactive); for `COc1ccc(OC(=O)c2ccc(OC)c(S(=O)(=O)N3CCOCC3)c2)cc1`, 22.8% (inactive); for `O=C(Oc1ccc(OC(=O)c2ccncc2)cc1)c1ccncc1`, 5.17% (inactive). For the molecule `O=C(Nc1ccc2c(c1)OCCO2)c1ccc(Br)c(S(=O)(=O)N2CCOCC2)c1`, the inhibition was -4.87% (inactive). For `COc1ccc(CCN2C(=O)c3ccccc3NC2c2cc(Cl)c(O)c(OC)c2)cc1` (stereo unspecified) the value was 7.25% (inactive); for `COC(=O)c1c(NC(=O)CC2SC(N)=NC2=O)sc(C)c1C` (stereo unspecified), -4.36% (inactive); for `Nc1cc2c(cc1Cl)N(Cc1ccccc1)C(=O)CO2`, 4.01% (inactive).

Turning to `Cc1cc2c(NCC(C)O)ncnc2s1` (stereo unspecified), the inhibition is 8.37% (inactive). For `CSCC(=O)N1CCCC(N2CCN(c3ccc(F)cc3)CC2)C1` (stereo unspecified) the value was 15.7% (inactive); for `Cc1ccccc1OCC(=O)Nc1ccc(N2CCN(C(=O)c3ccco3)CC2)cc1`, 10.3% (inactive); for `COc1ccc(CCNC(=O)COC(=O)c2cc(OC)c(OC)cc2OC)cc1OC`, 7.3% (inactive). To `C=CCc1cc(Cl)ccc1OCCOCCN(C)C` belongs 22% (inactive). To `C=CCc1cc(Cl)ccc1OCCNCCOC` belongs 10.8% (inactive); to `C=CCc1cc(Cl)ccc1OCCCNC(C)C`, 23.5% (inactive); to `C=CCc1cc(C)ccc1OCCn1ccnc1`, 17.7% (inactive). For `C=CCc1ccccc1OCCn1ccnc1`, the inhibition was 9.27% (inactive). To `C=CCc1cc(C)ccc1OCCOCCn1ccnc1` belongs 15.9% (inactive). For `C=CCc1cc(Cl)ccc1OCCCn1ccnc1` the value was 19.6% (inactive); for `C=CCOc1ccc(Cl)cc1CNCCCN1CCOCC1`, 1.5% (inactive). To `COc1ccc(NC(=O)N2CCN(S(=O)(=O)c3ccc(F)cc3)CC2)c(OC)c1` belongs 7.35% (inactive); to `CCCCCCCNC(=O)C1(CC2CC(c3ccc(Cl)cc3)=NO2)CCN(C(=O)CCCCCBr)CC1` (stereo unspecified), 3.79% (inactive).

Consider `COc1ccc2cc(CN(CC3COCCO3)S(=O)(=O)c3ccccc3)c(=O)[nH]c2c1` (stereo unspecified), for which the inhibition is -14.3% (inactive). To `Cc1onc(-c2ccccc2)c1C(=O)N/N=C/c1ccco1` belongs 4.91% (inactive); to `N#Cc1ccc(NC(=O)Cn2c3[n+](c4ccc(C(F)(F)F)cc42)CCCCC3)cc1`, -1.69% (inactive); to `CNc1nc(-c2ccc3c(c2)CCN3C(=O)c2ccccc2C)cs1`, 10.3% (inactive).

As to `COc1ccc(-c2cc(C(=O)Nc3cccnc3Cl)no2)cc1`, the inhibition is 9.21% (inactive).

For the molecule `C=CCn1ccc2c([N+](=O)[O-])cccc2c1=O`, the inhibition was 8.97% (inactive).

Take `COCCNC(=O)c1ccccc1NC(=O)c1ccccc1N(C)S(=O)(=O)c1ccc(C)cc1`: the inhibition was 3.63% (inactive). To `CC1CCCN(C(=O)c2cc(S(=O)(=O)N3CCCCC3)c[nH]2)C1` (stereo unspecified) belongs -0.16% (inactive); to `CCCc1nc(NCc2ccccc2)c(C#N)c2c1CCCC2`, 8.86% (inactive). For `Cc1c(NC(=O)c2ccc(S(=O)(=O)N3CC(C)OC(C)C3)cc2)c(=O)n(-c2ccccc2)n1C` (stereo unspecified) the value was 4.26% (inactive); for `COc1ccc(NC(=O)CCC(=O)c2ccc(C(C)C)cc2)cc1`, 12.2% (inactive). `COc1ccc(C(=O)CCC(=O)Nc2cccc(Cl)c2)cc1`: the inhibition is 4.1% (inactive). Consider `CCOc1ccccc1N1CCN(CC(=O)Nc2ccnn2C2CCCC2)CC1`, for which the inhibition is 5.05% (inactive).

Turning to `CN(C(=O)CSc1nc2scc(-c3ccccc3)c2c(=O)[nH]1)c1ccccc1`, the inhibition was 6.96% (inactive). To `O=C1c2ccccc2CN2C(=O)c3ccccc3CN12` belongs 3.55% (inactive); to `COc1ccccc1/C=C/CN1CCN(Cc2ccc(C)o2)C(CCO)C1` (stereo unspecified), 11% (inactive). For `COc1ccc(/C=C/CN2CCN(CC(C)C)C(CCO)C2)cc1` (stereo unspecified) the value was 5.86% (inactive); for `Cc1ccc(CN2CCN(C/C=C/c3ccc(F)cc3)CC2CCO)o1` (stereo unspecified), 7.9% (inactive); for `CC(C)CCN1CCN(C/C=C/c2ccco2)CC1CCO` (stereo unspecified), 14.2% (inactive).

Turning to `CC(C)(C)c1ccc(OC(=O)c2ccc3snnc3c2)cc1`, the inhibition was 4.25% (inactive). For `CC(=O)N/C(=C\c1ccccc1)C(=O)OCC(=O)NC(=O)c1ccccc1` the value was 5.8% (inactive); for `CC(OC(=O)C1CC(=O)N(Cc2ccco2)C1)C(=O)Nc1cccc(C#N)c1` (stereo unspecified), 6.14% (inactive); for `O=C(CN(C(=O)c1csnn1)c1ccc(F)cc1)NCCc1ccccc1`, 7.07% (inactive).

In the case of `COc1ccc(C(O)Cc2nccn2C)cc1` (stereo unspecified), the inhibition is 2.89% (inactive).

The inhibition is the change of the read-out against control, counted positive when it falls.
